What all share (assay): DAPPL (digital affinity profiling via proximity ligation, sequencing); 10 mM Tris-HCl pH 7.5, 50 mM NaCl, 1 mM DTT, 4% glycerol, room temperature, 30 min; GST-TFs on glutathione beads, 16-mer random dsDNA library, 0.1% formaldehyde crosslink after washing; high values mean tight binding
The target of assay [1] is T1, FEV (Homo sapiens, UniProt Q99581 1-238).
T1 sequence: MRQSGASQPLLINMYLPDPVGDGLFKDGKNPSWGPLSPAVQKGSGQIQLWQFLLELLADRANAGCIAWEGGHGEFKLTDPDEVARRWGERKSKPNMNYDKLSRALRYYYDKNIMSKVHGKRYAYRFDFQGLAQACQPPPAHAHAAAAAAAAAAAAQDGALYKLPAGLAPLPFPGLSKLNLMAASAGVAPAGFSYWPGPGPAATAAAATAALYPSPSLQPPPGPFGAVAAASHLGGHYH
As to conditions: protein: recombinant; tags: N-terminal GST; dsDNA, one strand shown. Summed up: (§1)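 Binding signal is given per hexamer as its read frequency for a factor divided by its frequency in the tag-only sample. GST-fused human transcription factors were expressed in yeast, captured on glutathione beads, barcoded with DNA and pooled with that sample, then incubated with 200 nmole of a 16-mer random double-stranded DNA library in Tris/NaCl/DTT/glycerol buffer for 30 min at room temperature. The pools were then washed, crosslinked, proximity-ligated, amplified by PCR and sequenced on an Illumina NextSeq500.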

The target in assay [2] is ETV5 (Homo sapiens, UniProt P41161 1-510). As to conditions: protein: recombinant; tags: N-terminal GST; dsDNA, one strand shown. The gist of the method:
as §1

Assay [3] addresses HSF1 (Homo sapiens, UniProt Q00613 1-529). Particulars: protein: recombinant; tags: N-terminal GST; chain copies: 3; dsDNA, one strand shown. The gist of the method: as §1
In assay [4] the target is T2, SPIC (Homo sapiens, UniProt Q8N5J4 1-248).
T2 sequence: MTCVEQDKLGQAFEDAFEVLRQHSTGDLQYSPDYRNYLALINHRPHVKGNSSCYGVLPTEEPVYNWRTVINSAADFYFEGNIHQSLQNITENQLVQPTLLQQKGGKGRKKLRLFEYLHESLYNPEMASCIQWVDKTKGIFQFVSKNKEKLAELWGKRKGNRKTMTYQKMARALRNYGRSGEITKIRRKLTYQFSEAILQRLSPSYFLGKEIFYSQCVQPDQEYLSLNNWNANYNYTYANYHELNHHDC
As to conditions: protein: recombinant; tags: N-terminal GST; dsDNA, one strand shown. The gist of the method: as §1

In assay [5] the target is ELF4 (Homo sapiens, UniProt Q99607 1-663). As to conditions: protein: recombinant; tags: N-terminal GST; dsDNA, one strand shown. Summed up:
as §1

The target of assay [6] is T3, ELK4 (Homo sapiens, UniProt P28324-2 1-405).
T3 sequence: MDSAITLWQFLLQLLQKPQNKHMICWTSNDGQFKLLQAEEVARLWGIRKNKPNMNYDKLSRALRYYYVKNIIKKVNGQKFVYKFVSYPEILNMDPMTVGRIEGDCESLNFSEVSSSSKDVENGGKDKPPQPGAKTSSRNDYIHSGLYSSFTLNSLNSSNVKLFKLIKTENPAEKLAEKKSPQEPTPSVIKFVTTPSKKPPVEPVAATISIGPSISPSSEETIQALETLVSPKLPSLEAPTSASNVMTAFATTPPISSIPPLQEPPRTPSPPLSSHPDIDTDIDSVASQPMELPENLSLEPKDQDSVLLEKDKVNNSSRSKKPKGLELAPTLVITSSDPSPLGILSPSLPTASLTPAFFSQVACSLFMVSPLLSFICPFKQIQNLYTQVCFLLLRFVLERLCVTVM
Particulars: protein: recombinant; tags: N-terminal GST; dsDNA, one strand shown. Summed up: as §1

The target in assay [7] is T4, ETV2 (Homo sapiens, UniProt O00321 1-342).
T4 sequence: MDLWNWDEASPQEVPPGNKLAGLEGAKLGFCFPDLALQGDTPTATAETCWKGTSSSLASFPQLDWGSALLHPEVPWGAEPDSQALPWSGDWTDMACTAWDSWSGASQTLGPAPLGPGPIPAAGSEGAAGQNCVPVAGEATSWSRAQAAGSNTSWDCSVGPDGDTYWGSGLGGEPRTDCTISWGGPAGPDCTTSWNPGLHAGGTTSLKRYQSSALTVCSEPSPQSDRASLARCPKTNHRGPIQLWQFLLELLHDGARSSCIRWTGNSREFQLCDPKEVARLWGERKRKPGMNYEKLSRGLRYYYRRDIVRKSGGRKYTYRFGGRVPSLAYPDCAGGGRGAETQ
As to conditions: protein: recombinant; tags: N-terminal GST; dsDNA, one strand shown. Summed up: as §1

The target of assay [8] is T5, ELF3 (Homo sapiens, UniProt P78545 1-371).
T5 sequence: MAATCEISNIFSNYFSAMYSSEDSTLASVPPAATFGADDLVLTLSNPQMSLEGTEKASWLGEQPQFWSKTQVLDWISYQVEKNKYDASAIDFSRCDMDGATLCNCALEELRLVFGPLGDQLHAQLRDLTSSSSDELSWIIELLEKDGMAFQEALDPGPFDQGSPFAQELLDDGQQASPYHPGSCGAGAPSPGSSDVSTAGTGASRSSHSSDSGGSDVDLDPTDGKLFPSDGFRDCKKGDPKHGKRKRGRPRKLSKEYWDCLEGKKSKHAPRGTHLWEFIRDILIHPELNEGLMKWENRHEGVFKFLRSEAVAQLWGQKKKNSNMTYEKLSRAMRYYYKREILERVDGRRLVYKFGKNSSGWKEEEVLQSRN
As to conditions: protein: recombinant; tags: N-terminal GST; dsDNA, one strand shown. Summed up: as §1

The target of assay [9] is CRX (Homo sapiens, UniProt O43186 1-299). Particulars: protein: recombinant; tags: N-terminal GST; dsDNA, one strand shown. Summed up:
as §1

In assay [10] the target is ETV1 (Homo sapiens, UniProt P50549 1-477). As to conditions: protein: recombinant; tags: N-terminal GST; dsDNA, one strand shown. Summed up: as §1
Sequence of ETV1 (P50549 whole entry): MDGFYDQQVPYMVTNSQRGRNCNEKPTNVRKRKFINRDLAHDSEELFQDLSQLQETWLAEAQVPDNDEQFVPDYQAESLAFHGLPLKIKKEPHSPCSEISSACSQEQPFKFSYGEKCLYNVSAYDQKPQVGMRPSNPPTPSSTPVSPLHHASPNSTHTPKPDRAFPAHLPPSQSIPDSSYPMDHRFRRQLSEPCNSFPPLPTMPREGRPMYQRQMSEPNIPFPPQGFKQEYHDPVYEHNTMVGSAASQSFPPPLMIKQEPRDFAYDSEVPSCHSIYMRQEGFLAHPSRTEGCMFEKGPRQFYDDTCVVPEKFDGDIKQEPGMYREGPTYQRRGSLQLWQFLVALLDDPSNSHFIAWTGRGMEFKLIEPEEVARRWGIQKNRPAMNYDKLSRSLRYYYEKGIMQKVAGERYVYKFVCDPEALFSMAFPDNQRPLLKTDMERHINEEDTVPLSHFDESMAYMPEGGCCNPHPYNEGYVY
The target in assay [11] is T6, ERF (Homo sapiens, UniProt P50548 1-548).
T6 sequence: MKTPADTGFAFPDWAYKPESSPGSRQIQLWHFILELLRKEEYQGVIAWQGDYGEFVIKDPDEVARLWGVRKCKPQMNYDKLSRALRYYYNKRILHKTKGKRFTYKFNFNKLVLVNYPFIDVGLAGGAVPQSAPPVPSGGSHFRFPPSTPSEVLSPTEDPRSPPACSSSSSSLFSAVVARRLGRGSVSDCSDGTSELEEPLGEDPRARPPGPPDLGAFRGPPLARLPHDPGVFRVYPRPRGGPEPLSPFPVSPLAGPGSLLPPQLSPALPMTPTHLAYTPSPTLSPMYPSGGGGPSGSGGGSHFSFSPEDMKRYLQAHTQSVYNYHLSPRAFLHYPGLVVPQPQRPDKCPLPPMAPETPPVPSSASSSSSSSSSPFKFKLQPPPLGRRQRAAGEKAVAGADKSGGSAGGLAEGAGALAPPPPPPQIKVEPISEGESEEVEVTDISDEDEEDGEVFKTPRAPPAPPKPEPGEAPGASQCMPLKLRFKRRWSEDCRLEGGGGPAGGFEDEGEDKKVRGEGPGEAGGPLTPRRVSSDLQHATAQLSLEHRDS
Particulars: protein: recombinant; tags: N-terminal GST; dsDNA, one strand shown. The gist of the method:
as §1

Assay [12] concerns the target T7, ETV3L (Homo sapiens, UniProt Q6ZN32 1-361).
T7 sequence: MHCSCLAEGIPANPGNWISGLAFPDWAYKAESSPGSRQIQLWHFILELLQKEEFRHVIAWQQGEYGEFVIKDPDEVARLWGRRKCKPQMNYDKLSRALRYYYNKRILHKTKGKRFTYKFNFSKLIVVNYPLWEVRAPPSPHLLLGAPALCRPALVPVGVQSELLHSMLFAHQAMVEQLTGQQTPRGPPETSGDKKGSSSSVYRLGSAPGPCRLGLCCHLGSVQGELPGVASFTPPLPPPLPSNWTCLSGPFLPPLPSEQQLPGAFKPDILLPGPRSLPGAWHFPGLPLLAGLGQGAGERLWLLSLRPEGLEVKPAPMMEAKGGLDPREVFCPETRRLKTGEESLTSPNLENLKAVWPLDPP
As to conditions: protein: recombinant; tags: N-terminal GST; dsDNA, one strand shown. Summed up: as §1

Assay [13] concerns the target T8, ETS2 (Homo sapiens, UniProt P15036 1-469).
T8 sequence: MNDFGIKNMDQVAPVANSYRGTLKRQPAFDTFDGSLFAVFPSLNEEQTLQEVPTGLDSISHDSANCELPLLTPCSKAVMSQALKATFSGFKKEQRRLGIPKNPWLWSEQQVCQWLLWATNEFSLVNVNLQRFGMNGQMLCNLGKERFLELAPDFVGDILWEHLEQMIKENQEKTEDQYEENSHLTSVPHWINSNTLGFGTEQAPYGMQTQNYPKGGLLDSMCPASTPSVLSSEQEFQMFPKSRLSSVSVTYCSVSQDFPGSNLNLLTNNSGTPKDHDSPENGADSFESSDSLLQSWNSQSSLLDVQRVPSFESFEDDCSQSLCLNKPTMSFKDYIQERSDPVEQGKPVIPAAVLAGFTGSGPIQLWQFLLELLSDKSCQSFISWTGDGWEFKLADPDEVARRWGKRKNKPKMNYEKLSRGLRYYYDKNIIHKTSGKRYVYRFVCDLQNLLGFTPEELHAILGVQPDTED
Particulars: protein: recombinant; tags: N-terminal GST; dsDNA, one strand shown. Summed up:
as §1

In assay [14] the target is T9, SPDEF (Homo sapiens, UniProt O95238 1-335).
T9 sequence: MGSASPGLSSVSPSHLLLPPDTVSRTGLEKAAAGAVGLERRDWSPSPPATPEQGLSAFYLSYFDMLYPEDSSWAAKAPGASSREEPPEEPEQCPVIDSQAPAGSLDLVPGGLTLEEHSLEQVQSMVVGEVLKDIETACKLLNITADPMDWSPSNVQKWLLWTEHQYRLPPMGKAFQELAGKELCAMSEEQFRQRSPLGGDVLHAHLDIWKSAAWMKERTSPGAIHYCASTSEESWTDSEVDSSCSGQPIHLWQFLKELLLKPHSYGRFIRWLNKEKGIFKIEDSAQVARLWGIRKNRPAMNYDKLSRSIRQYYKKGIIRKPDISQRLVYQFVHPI
As to conditions: protein: recombinant; tags: N-terminal GST; dsDNA, one strand shown. Summed up:
as §1

In assay [15] the target is T10, ETV7 (Homo sapiens, UniProt Q9Y603 1-341).
T10 sequence: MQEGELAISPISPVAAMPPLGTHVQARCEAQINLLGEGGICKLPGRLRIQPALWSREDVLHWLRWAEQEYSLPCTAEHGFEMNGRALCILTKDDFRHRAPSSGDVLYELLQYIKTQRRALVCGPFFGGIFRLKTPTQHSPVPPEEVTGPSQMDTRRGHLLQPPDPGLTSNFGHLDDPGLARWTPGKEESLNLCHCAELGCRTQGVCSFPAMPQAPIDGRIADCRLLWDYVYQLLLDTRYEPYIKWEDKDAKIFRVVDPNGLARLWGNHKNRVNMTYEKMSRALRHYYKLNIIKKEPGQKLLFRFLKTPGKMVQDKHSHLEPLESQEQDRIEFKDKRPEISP
Particulars: protein: recombinant; tags: N-terminal GST; dsDNA, one strand shown. The gist of the method: as §1

The target in assay [16] is T11, ELF5 (Homo sapiens, UniProt Q9UKW6-2 1-255).
T11 sequence: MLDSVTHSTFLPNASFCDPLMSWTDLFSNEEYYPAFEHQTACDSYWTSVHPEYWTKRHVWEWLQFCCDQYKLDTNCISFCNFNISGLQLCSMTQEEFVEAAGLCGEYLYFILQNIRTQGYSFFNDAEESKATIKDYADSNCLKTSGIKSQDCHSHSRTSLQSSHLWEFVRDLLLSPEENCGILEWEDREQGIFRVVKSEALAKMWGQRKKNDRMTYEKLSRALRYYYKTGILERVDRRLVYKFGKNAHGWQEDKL
Particulars: protein: recombinant; tags: N-terminal GST; dsDNA, one strand shown. The gist of the method:
as §1

Assay [17] addresses T12, ETV3 (Homo sapiens, UniProt P41162-2 1-143).
T12 sequence: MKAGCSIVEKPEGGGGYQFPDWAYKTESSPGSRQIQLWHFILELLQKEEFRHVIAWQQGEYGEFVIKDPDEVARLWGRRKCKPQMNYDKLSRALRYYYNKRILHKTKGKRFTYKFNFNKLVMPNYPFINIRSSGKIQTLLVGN
Particulars: protein: recombinant; tags: N-terminal GST; dsDNA, one strand shown. The gist of the method: as §1

The target of assay [18] is ETV6 (Homo sapiens, UniProt P41212 1-452). Particulars: protein: recombinant; tags: N-terminal GST; dsDNA, one strand shown. Summed up: as §1
Sequence of ETV6 (P41212 whole entry): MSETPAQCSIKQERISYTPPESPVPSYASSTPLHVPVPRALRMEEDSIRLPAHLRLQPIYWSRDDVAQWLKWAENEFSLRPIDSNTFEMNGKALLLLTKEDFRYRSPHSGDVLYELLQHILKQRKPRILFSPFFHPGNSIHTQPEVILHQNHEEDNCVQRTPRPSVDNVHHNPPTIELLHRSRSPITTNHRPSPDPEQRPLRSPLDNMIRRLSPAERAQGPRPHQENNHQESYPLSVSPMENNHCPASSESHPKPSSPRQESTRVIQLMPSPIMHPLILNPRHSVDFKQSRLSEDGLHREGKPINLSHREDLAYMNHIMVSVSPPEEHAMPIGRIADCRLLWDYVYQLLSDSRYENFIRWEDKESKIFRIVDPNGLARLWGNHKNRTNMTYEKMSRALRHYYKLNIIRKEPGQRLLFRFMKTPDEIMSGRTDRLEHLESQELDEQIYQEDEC

Sequence of ELF4 (Q99607 whole entry): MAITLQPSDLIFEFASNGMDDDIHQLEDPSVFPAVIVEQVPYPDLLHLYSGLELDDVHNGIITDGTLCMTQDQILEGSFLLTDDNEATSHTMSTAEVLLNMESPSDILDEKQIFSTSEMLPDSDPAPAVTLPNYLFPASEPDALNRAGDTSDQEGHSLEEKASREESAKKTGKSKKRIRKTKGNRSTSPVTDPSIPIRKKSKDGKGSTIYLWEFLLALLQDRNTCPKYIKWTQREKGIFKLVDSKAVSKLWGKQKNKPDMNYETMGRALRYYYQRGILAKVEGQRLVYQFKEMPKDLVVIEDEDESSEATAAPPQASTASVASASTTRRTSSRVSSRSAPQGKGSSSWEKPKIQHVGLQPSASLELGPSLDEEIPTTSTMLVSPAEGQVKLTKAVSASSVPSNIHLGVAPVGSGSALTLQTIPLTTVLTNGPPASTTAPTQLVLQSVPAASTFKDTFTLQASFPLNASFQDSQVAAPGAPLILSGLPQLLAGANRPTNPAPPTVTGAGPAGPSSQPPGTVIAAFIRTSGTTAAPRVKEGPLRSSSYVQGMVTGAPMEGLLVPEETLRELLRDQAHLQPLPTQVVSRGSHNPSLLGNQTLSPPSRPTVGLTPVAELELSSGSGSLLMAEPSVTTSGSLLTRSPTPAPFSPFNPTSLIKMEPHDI
Sequence of CRX (O43186 whole entry): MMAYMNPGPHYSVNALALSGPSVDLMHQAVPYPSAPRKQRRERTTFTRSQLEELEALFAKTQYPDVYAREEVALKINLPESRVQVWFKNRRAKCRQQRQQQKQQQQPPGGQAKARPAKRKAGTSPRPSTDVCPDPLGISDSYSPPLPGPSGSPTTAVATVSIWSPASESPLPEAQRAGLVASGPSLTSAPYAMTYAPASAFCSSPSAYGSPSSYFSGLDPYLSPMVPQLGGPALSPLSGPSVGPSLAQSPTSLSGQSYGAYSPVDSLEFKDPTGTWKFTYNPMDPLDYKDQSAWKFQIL
Sequence of ETV5 (P41161 whole entry): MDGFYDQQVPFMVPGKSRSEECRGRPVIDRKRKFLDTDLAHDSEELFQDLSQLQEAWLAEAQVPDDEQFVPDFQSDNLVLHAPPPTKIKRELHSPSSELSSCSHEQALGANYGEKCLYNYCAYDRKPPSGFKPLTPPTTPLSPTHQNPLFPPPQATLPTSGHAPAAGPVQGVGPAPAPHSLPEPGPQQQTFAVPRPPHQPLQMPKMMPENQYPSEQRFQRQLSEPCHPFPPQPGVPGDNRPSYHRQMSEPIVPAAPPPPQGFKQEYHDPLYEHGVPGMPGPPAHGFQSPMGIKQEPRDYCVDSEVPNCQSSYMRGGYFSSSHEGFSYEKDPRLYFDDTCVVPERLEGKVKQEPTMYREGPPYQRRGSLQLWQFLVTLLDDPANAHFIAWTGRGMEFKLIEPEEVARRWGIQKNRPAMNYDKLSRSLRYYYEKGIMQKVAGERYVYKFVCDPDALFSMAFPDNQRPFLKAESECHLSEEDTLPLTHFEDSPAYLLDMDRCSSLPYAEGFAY
Sequence of HSF1 (Q00613 whole entry): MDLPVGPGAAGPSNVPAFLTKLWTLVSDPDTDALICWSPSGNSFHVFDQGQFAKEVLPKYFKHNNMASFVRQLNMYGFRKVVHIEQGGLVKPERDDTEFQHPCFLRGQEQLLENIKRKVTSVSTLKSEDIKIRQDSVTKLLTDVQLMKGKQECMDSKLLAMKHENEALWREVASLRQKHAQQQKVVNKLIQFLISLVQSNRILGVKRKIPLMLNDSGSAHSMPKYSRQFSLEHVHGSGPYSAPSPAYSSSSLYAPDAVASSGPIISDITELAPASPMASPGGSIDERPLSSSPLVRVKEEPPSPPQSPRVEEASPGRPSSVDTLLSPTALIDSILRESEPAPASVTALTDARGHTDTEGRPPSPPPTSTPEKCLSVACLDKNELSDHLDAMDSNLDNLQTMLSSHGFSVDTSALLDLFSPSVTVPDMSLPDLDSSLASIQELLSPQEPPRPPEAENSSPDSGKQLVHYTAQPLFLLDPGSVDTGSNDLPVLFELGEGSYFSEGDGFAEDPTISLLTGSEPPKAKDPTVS

In the case of TCACTT, the binding signal is 1.99 fold enrichment (6-mer frequency, TF over GST control) in assay [1]; 1.75 fold enrichment (6-mer frequency, TF over GST control) in assay [2]; 1.14 fold enrichment (6-mer frequency, TF over GST control) in [3]; 1.62 fold enrichment (6-mer frequency, TF over GST control) in assay [4]; 1.74 fold enrichment (6-mer frequency, TF over GST control) in assay [5]; 1.74 fold enrichment (6-mer frequency, TF over GST control) in assay [6]. The binding signal in assay [7] was 1.72 fold enrichment (6-mer frequency, TF over GST control); in assay [8] it was 1.62 fold enrichment (6-mer frequency, TF over GST control); in assay [9] it was 1.23 fold enrichment (6-mer frequency, TF over GST control); in assay [10] it was 1.67 fold enrichment (6-mer frequency, TF over GST control); in assay [11], 1.56 fold enrichment (6-mer frequency, TF over GST control); in assay [12], 1.5 fold enrichment (6-mer frequency, TF over GST control). For the same sequence, the binding signal was 1.69 fold enrichment (6-mer frequency, TF over GST control) in [13]; 1.73 fold enrichment (6-mer frequency, TF over GST control) in [14]; 1.63 fold enrichment (6-mer frequency, TF over GST control) in assay [15]; 1.79 fold enrichment (6-mer frequency, TF over GST control) in assay [16]; 1.55 fold enrichment (6-mer frequency, TF over GST control) in assay [17]; 1.67 fold enrichment (6-mer frequency, TF over GST control) in [18].

Values taken from article PMC7862700, “An all-to-all approach to the identification of sequence-specific readers for epigenetic DNA modifications on cytosine”.
